The results in this text go back to PubChem BioAssay (Tox21).

Inconclusive results are not listed. Unmarked numbers belong to inactive results. Active and inactive are the calls of the source. Calls come from the whole dose curve; as a rule, active = well fitted curve in the direction sought with a large enough effect in the repeat runs; inconclusive = weak or mixed curves; inactive = no such curve, though single readings can be large; an effect the other way counts as inactive or inconclusive.

A short description of experiment [1]: qHTS RealTime-Glo MT Cell Viability Assay in HepG2 cells - 40 hour (AID 1224870). Note: nearly all actives have a fitted effect of over 50% in size. The method, boiled down:
(§1)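 HepG2 cells mixed with RealTime-Glo MT reagents (NanoLuc plus cell-permeant prosubstrate) were seeded at 600 cells/well, incubated 5 h at 37 C/5% CO2, then pinned with compounds in DMSO; nonlytic luminescence tracked viability during 40 h treatment.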
Background: Quantitative high-throughput screening tests each substance at several concentrations.

Experiment [2] is described as follows: A CellTox Green Cytotoxicity Assay to monitor cytotoxicity in HEK293 cells - 40 hour (AID 1224871). Note: nearly all actives have a fitted effect of over 45% in size. A digest of the protocol: (§2)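 Each value comes from one timepoint of a single continuous run in which HEK293 cells with CellTox Green were exposed to compound for up to 40 h at 37 C, dye fluorescence rising with cell death.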
Experiment [3] in a line: qHTS RealTime-Glo MT Cell Viability Assay in HEK293 cells - 16 hour (AID 1224872). For activity change, negative = cytotoxicity: top concentration of the series differs between compounds. Note: nearly all actives have a fitted effect of over 50% in size. Note: potency is the fitted concentration of half-maximal effect. A digest of the protocol:
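HEK293 cells seeded with NanoLuc/prosubstrate reagent, rested 5 h at 37 C, then dosed and kept at 37 C up to 40 h. Nonlytic real-time luminescence from viable cells read at 0, 8, 16, 24, 32 and 40 h.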

A short description of experiment [4]: qHTS RealTime-Glo MT Cell Viability Assay in HepG2 cells - 8 hour (AID 1224873). Note: nearly all actives have a fitted effect of over 55% in size. The method, boiled down:
as §1

Experiment [5] can be described thus: qHTS RealTime-Glo MT Cell Viability Assay in HEK293 cells - 40 hour (AID 1224874). Note: nearly all actives have a fitted effect of over 50% in size. Note: potency is the fitted concentration of half-maximal effect. To be noted: RealTime-Glo luminescence; max response: active compounds read low. A digest of the protocol:
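qHTS format; HEK293 cells with NanoLuc/prosubstrate reagent, 37 C/5% CO2 for 5 h pre-dosing; compounds 23 nL in DMSO; luminescence at each time point reflects viable cells.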

Experiment [6] is described as follows: A CellTox Green Cytotoxicity Assay to monitor cytotoxicity in HepG2 cells - 16 hour (AID 1224876). Note: nearly all actives have a fitted effect of over 45% in size. The method, boiled down:
(§3)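 Continuous culture of HepG2 cells with a membrane-impermeant DNA dye; rising fluorescence marks dead cells. Compound exposure lasted up to 40 h at 37 C, with reads every 8 h from 0 h.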

Experiment [7] is described as follows: qHTS RealTime-Glo MT Cell Viability Assay in HepG2 cells - 32 hour (AID 1224877). Note: nearly all actives have a fitted effect of over 55% in size. A digest of the protocol: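 HepG2 cells (600/well) were dispensed with RealTime-Glo reagents, incubated 5 h at 37 °C, then treated with compounds in DMSO for up to 40 h. Nonlytic NanoLuc luminescence reflecting viable cells was read at each stated time point.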
The nature of experiment [8]: A CellTox Green Cytotoxicity Assay to monitor cytotoxicity in HepG2 cells - 24 hour (AID 1224878). Note: nearly all actives have a fitted effect of over 45% in size. A digest of the protocol: as §3
Experiment [9] is described as follows: A CellTox Green Cytotoxicity Assay to monitor cytotoxicity in HepG2 cells - 40 hour (AID 1224879). Note: nearly all actives have a fitted effect of over 40% in size. The method, boiled down:
as §3

Experiment [10] in a line: A CellTox Green Cytotoxicity Assay to monitor cytotoxicity in HEK293 cells - 24 hour (AID 1224875). Note: series mostly up to about 77 µM; nearly all actives have a fitted effect of over 45% in size. A digest of the protocol: as §2
% is set by controls: 0 for no effect and ±100 for the full control effect.

In the case of `O=C(O)c1ccccc1[N+](=O)[O-]`, the Potency result in [1], in experiment [2], in [3], in experiment [6], in [7] and in [8] was “inactive” each time. Moreover, the Potency entry in experiment [9] was “inactive”. Further, in experiment [4], the compound was called inactive. Further, the max response in experiment [5] is 24.4%.

Take `Clc1nc2ccccc2nc1Cl`: the Potency entry in experiment [1], in experiment [2], in experiment [3], in [10], in [6] and in [7] was “inactive” each time. In addition, the Potency result in experiment [8] and in experiment [9] was “inactive” in each case. Besides, the compound was called inactive in [4].

For `O=S(=O)(O)c1cc(Cl)c(Cl)cc1Cl`, the Potency entry in experiment [1], in experiment [2], in experiment [3] and in [9] was “inactive” throughout. Also, the outcome in experiment [4] was inactive. Further, the max response in [5] was -19.4%.

Turning to `CCCC1CCOC(C)S1` (centres undefined), the Potency entry in experiment [1], in experiment [2], in experiment [3], in [6], in [7] and in experiment [8] was “inactive” throughout. For the same compound, the Potency result in [9] was “inactive”. Also, the outcome in experiment [4] was inactive. The max response in experiment [5] is 4.04%.

Consider `CC(CCl)OC(C)CCl` (centres undefined), for which the Potency entry in experiment [1], in experiment [2], in [3], in experiment [10], in [6] and in experiment [7] was “inactive” throughout. For the same compound, the Potency result in experiment [8] and in [9] was “inactive” in each case. For the same compound, in [4], the compound was classed as inactive.

Consider `O=P(c1ccccc1)(c1ccccc1)c1ccccc1`, for which the Potency result in experiment [1], in experiment [2], in [3], in [10], in experiment [6] and in experiment [7] was “inactive” throughout. The Potency result in experiment [8] and in experiment [9] was “inactive” each time. Moreover, the call in [4] was inactive.

Take `c1ccc(-c2ccc(-c3ccccc3)cc2)cc1`: the activity change, negative = cytotoxic in [1] was 3.84% [at 15.8 µM]; in [7], 2.08% [at 15.8 µM]. The cytotoxicity increase in [2] is -4.32% [at 15.8 µM]; in experiment [6], -3.4% [at 15.8 µM]; in experiment [9], 1.53% [at 15.8 µM]. In experiment [3], the activity change, negative = cytotoxicity was 0.695% [at 15.8 µM]. Also, in experiment [4], the viability change, negative = cytotoxic was 0.239% [at 15.8 µM]. Also, in experiment [5], the max response was 0.336%. In addition, in experiment [8], the cytotoxicity is -1.79% [at 15.8 µM].

On to `C=C[Si]1(C)O[Si](C)(C=C)O[Si](C)(C=C)O[Si](C)(C=C)O1` (centres undefined), for which the Potency entry in experiment [1], in [2], in experiment [3], in experiment [10] and in [7] was “inactive” throughout. In experiment [4], the compound was classed as inactive. Moreover, the max response in [5] is -1.07%.

As for `O=C(C1CCCCC1)N1CC(=O)N2CCCc3ccccc3C2C1` (centres undefined), the Potency result in [1], in experiment [2], in experiment [3], in experiment [6], in experiment [8] and in experiment [9] was “inactive” throughout. Also, the result in experiment [4] was inactive. Besides, the max response in experiment [5] is -23.1%.

Consider `CCc1ccc2c(c1)C(=O)c1ccccc1C2=O`, for which the Potency result in [1], in experiment [2], in experiment [3], in experiment [6], in [7] and in experiment [8] was “inactive” each time. Further, the Potency entry in [9] is “inactive”. In addition, the compound was called inactive in experiment [4]. Besides, in experiment [5], the max response was 11.6%.

Turning to `COc1ccc(/C=C/S(=O)(=O)NC(=O)c2ccc(C)cc2Cl)cc1`, the Potency entry in experiment [1], in [2], in experiment [3], in experiment [6], in experiment [7] and in experiment [8] was “inactive” throughout. The Potency entry in [9] was “inactive”. In addition, the result in experiment [4] was inactive. For the same compound, the max response in [5] is -7.95%.

Take `O=C1c2ccccc2C(=O)c2c1ccc(O)c2O`: the Potency result in experiment [1], in experiment [2], in experiment [3], in [6], in experiment [8] and in experiment [9] was “inactive” throughout. In experiment [4], the outcome was inactive. In addition, in [5], the max response was -2.45%.

With `C/C=C1\[C@H]2C=C(C)C[C@]1(N)c1ccc(=O)[nH]c1C2`, the Potency entry in [1], in experiment [2], in [3], in [10], in [6] and in experiment [8] was “inactive” each time. For the same compound, the Potency entry in [9] was “inactive”. Also, the call in experiment [4] was inactive. In experiment [5], the max response is -2.81%.

For `CCOc1cc(OCC)c(C(C)=O)cc1OCC`, the Potency result in experiment [1], in [2], in [6], in experiment [8] and in experiment [9] was “inactive” in each case. The Potency in experiment [3] and in experiment [5] was 19.2 µM (active) throughout. Further, the result in experiment [4] was inactive.

In the case of `C=C(C)C(=O)OCCCCCCCCCCOC(=O)C(=C)C`, the Potency entry in experiment [1], in experiment [2], in [3], in [10], in experiment [6] and in experiment [8] was “inactive” each time. Further, in [9], the Potency entry was “inactive”. In addition, in experiment [4], the outcome was inactive. In addition, the max response in experiment [5] was -16.4%.

In the case of `O=C1c2ccccc2C(=O)C1c1ccc2cc(S(=O)(=O)O)cc(S(=O)(=O)O)c2n1`, the Potency entry in experiment [1], in experiment [2], in experiment [3], in [10], in [6] and in experiment [7] was “inactive” throughout. Also, the Potency result in experiment [8] and in [9] was “inactive” each time. Besides, the result in experiment [4] was inactive.

As to `CC1(C)CC(O)CC(C)(C)N1[O]`, the Potency entry in [1], in experiment [2], in experiment [3], in experiment [6], in experiment [7] and in experiment [8] was “inactive” each time. In addition, in experiment [9], the Potency entry is “inactive”. In addition, in experiment [4], the compound was called inactive. Also, in experiment [5], the max response was 6.37%.

As for `O=C(O)c1ccc(O)c(O)c1`, the Potency result in experiment [1], in [2], in experiment [3], in experiment [6], in [7] and in [8] was “inactive” in each case. For the same compound, in [9], the Potency result was “inactive”. For the same compound, the compound was classed as inactive in experiment [4]. Further, in experiment [5], the max response was -5.14%.

Consider `CC1(COc2ccc(CC3SC(=O)NC3=O)cc2)CCCCC1` (centres undefined), for which the Potency entry in experiment [1], in experiment [2], in experiment [3], in [6], in experiment [7] and in experiment [8] was “inactive” each time. Besides, the call in [4] was inactive. The max response in experiment [5] was 1.6%.

As for `CCCC(=O)OCCC(C)C`, the Potency entry in [1], in experiment [2], in [3], in [6], in experiment [7] and in experiment [8] was “inactive” throughout. The Potency entry in experiment [9] was “inactive”. The outcome in [4] was inactive. Moreover, the max response in [5] is -1.39%.

Regarding `CO[C@@H]1[C@@H](O[C@@H]2O[C@H](C)[C@@H](O[C@H]3C[C@@](C)(O)[C@@H](O)[C@H](C)O3)[C@H](N(C)C)[C@H]2O)[C@@H](CC=O)C[C@@H](C)[C@@H](O[C@@H]2CC[C@H](N(C)C)[C@@H](C)O2)/C=C/C=C/C[C@@H](C)OC(=O)C[C@H]1OC(C)=O`, the Potency entry in [1], in experiment [2], in [3], in [6], in [7] and in experiment [8] was “inactive” in each case. The Potency entry in [9] was “inactive”. Moreover, the outcome in [4] was inactive. In addition, the max response in [5] is 1.04%.

Regarding `Nc1ccc(C(=O)Oc2ccccc2)c(O)c1`, the Potency entry in [1], in experiment [2], in [3], in experiment [6], in experiment [8] and in experiment [9] was “inactive” in each case. Further, the outcome in [4] was inactive. Further, the max response in experiment [5] was -15.9%.

Turning to `CC(=O)Nc1ccccc1O`, the Potency result in experiment [1], in experiment [2], in [3], in experiment [10], in [6] and in [7] was “inactive” throughout. The Potency entry in experiment [8] and in [9] was “inactive” throughout. Also, in experiment [4], the result was inactive.

`Cc1cc(C)n(CO)n1`: the Potency entry in experiment [1], in [2], in experiment [3], in [10], in experiment [6] and in experiment [7] was “inactive” throughout. The Potency entry in [8] and in experiment [9] was “inactive” in each case. In experiment [4], the compound was called inactive.

Regarding `C=Cc1ccc(C=C)cc1`, the Potency result in experiment [1], in experiment [2], in experiment [3], in experiment [6], in experiment [7] and in experiment [8] was “inactive” each time. Further, the Potency result in experiment [9] is “inactive”. Also, the outcome in experiment [4] was inactive.
